Measurements reported in ChEMBL document CHEMBL3988442, “University of Dundee, Small-Polar-MMV Screening Library” (2021).
For some of these results: Results with a measured potency or affinity are listed apart.

Assays:
Set-up in all cases: scale not given: direction of the effect not stated beside the values
[1] = target: Protein translocase subunit SecA (Escherichia coli (strain K12)) (UniProt P10408); assay: Assay to Identify E. coli SecA ATPase Inhibitors; type: functional; conditions: 30 µM
[2] = target: T1, Ubiquitin-activating enzyme e1, putative (Leishmania donovani (strain BPK282A1)) (UniProt E9BSI1); assay: Leishmania donovani Ubiquitin Activating Enzyme (LdE1); type: functional; conditions: 30 µM
T1 sequence (whole entry): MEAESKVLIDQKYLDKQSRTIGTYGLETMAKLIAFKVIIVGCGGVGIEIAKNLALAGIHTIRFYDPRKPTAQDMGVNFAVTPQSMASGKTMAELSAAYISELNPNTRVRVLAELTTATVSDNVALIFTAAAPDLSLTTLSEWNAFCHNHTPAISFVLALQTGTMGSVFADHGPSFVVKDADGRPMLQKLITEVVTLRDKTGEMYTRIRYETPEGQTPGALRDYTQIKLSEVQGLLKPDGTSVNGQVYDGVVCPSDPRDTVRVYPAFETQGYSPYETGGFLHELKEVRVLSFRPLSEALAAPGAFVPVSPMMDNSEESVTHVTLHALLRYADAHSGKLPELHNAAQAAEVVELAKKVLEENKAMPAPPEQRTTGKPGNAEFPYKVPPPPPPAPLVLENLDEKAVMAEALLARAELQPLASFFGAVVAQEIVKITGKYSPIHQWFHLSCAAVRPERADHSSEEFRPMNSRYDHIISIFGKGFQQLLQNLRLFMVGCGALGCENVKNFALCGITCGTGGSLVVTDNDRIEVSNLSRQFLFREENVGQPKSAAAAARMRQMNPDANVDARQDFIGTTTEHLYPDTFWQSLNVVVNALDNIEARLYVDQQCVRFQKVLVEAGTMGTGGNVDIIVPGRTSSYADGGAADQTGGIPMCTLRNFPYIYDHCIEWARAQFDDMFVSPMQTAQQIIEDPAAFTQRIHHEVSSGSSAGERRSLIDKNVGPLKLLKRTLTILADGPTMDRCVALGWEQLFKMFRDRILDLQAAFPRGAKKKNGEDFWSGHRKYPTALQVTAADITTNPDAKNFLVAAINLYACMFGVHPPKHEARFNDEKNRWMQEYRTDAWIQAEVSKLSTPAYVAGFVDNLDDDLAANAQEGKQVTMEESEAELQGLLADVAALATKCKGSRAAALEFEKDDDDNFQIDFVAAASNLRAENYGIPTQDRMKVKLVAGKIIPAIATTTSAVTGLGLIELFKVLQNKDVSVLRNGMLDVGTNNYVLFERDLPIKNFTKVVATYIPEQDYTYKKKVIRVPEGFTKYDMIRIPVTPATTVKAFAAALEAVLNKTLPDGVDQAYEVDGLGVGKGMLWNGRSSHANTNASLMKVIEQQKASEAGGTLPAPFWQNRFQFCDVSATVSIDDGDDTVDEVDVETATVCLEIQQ

[3] = target: AMP-activated protein kinase, AMPK (Homo sapiens) (UniProt P54646+O43741+P54619+Q9UGJ0+Q9Y478+Q13131+Q9UGI9); assay: AMP-dependent Kinase enzyme assay. An in vitro enzyme assay that detects ADP turnover that is directly proportional to AMPK activity. This uses naive AMPK that is activated during the assay with MK-8722; type: functional; conditions: 30 µM
[4] = target: Sialic acid-binding Ig-like lectin 9 (Homo sapiens) (UniProt Q9Y336); assay: Hs-Siglec9 ALPHAscreen SOP 20170721; conditions: 10 µM
Trypanosoma cruzi = assay: Trypanosoma cruzi phosphomannomutase and mannose-1-phosphate guanylyltransferase assay; type: functional; conditions: 10 µM
[5] = target: T2, Arginase-2, mitochondrial (Homo sapiens) (UniProt P78540); assay: in vitro enzyme assay to detect the production of urea directly proportional to the activity of Arginase II; type: functional; conditions: 33.3 µM; further: in the data most compounds retested in dose-response had high values
T2 sequence (whole entry): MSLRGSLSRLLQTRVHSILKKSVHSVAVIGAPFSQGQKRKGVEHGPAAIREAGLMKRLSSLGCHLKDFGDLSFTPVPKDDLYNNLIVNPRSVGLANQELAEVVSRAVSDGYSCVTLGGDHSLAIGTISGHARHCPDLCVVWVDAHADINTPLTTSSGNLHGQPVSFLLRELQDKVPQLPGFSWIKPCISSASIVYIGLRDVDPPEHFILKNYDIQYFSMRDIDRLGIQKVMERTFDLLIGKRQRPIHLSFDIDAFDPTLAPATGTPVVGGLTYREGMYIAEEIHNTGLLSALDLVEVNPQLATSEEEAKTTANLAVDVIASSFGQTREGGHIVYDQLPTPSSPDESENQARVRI

[6] = target: T3, Proteasome subunit beta (Trypanosoma cruzi) (UniProt O96673); assay: Trypanosoma cruzi proteasome chymotrypsin-like activity (TcProtChymo) assay.; further: in the data most compounds retested in dose-response had high values; type: functional; conditions: 9.37 µM
T3 sequence (whole entry): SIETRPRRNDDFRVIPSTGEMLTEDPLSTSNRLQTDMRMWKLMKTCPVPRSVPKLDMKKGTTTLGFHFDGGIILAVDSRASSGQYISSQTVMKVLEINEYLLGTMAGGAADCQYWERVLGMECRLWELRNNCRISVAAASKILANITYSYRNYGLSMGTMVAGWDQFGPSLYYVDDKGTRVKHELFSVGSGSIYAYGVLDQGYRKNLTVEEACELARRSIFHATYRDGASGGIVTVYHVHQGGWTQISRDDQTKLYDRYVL

Homo sapiens = species: Homo sapiens; assay: To identify inhibition of the IFN signalling (Jak-Stat) pathway via expression of an eGFP reporter gene under the control of an IFN-stimulated response element (ISRE) containing MxA promoter.; type: functional; conditions: 30 µM
[7] = target: T4, Tyrosyl-tRNA synthetase, putative (Trypanosoma cruzi (strain CL Brener)) (UniProt Q4DSP6); assay: Trypanosoma cruzi tyrosyl tRNA synthetase (TcYRS) _High Tyrosine SOP; type: functional; conditions: 30 µM; further: in the data most compounds retested in dose-response had high values
T4 sequence (whole entry): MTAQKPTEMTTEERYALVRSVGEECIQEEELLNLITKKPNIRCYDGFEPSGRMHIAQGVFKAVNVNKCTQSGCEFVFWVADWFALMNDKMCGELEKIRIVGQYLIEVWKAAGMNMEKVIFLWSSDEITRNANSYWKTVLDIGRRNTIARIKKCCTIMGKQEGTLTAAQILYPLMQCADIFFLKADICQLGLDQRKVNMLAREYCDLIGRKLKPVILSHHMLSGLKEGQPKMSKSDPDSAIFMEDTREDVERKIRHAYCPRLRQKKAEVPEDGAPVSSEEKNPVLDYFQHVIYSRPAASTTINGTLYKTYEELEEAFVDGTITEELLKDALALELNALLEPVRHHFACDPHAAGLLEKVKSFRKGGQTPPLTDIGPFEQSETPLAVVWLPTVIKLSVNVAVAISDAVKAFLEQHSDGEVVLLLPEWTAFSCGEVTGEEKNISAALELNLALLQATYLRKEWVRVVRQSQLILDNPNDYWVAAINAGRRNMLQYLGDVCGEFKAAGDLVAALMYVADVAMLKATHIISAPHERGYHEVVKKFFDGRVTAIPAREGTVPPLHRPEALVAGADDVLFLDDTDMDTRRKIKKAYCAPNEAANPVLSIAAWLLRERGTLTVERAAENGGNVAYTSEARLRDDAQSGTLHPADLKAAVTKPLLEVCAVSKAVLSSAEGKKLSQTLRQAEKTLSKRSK

[8] = target: T4, Tyrosyl-tRNA synthetase, putative (Trypanosoma cruzi (strain CL Brener)); assay: Trypanosoma cruzi tyrosyl tRNA synthetase (TcYRS) SOP; type: functional; conditions: 30 µM
[9] = target: Chromo domain-containing protein 1 (Saccharomyces cerevisiae (strain ATCC 204508 / S288c) (Baker's yeast)) (UniProt P32657); assay: ScCHD-1 Enzyme Inhibition Assay; type: functional; conditions: 30 µM; further: in the data most compounds retested in dose-response had high values
Sequence of Chromo domain-containing protein 1 (Saccharomyces cerevisiae (strain ATCC 204508 / S288c) (Baker's yeast)) (P32657 whole entry, the tested form may be a part): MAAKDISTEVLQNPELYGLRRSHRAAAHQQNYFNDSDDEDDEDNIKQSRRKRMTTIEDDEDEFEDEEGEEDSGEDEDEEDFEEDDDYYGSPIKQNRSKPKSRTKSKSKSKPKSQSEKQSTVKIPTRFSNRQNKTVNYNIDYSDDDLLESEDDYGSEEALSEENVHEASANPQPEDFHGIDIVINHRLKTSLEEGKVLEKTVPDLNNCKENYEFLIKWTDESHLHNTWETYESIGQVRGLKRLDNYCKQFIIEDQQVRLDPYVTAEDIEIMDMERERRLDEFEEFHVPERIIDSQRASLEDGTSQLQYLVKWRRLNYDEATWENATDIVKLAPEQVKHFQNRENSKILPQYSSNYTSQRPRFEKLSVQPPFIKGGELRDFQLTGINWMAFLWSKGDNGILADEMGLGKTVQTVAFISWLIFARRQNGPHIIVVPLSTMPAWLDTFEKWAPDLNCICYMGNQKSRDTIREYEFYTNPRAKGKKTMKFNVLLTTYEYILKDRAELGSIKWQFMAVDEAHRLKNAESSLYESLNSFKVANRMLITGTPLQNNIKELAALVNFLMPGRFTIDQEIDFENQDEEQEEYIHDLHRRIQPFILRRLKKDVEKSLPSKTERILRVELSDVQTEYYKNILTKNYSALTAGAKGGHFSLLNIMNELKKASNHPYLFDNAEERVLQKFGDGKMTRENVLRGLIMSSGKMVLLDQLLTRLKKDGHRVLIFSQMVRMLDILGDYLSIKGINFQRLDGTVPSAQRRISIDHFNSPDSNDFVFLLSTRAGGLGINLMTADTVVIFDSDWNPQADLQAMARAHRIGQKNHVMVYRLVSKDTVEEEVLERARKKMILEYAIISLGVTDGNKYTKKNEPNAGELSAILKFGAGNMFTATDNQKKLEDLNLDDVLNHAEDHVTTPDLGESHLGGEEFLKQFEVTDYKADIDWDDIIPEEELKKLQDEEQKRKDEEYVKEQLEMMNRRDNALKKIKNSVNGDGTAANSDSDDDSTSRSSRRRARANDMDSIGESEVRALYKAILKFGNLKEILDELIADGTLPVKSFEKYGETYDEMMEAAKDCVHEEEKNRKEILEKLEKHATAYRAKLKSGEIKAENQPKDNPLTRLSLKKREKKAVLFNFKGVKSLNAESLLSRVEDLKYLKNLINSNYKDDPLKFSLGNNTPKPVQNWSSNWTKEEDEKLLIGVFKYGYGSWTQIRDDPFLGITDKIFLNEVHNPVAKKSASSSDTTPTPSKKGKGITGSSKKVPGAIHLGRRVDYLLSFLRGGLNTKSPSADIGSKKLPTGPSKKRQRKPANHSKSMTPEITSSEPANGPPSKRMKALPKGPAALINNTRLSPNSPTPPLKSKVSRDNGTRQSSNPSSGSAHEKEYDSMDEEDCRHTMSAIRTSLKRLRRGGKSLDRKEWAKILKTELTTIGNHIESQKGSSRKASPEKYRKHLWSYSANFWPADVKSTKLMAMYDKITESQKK

Sequence of Protein translocase subunit SecA (Escherichia coli (strain K12)) (P10408 whole entry): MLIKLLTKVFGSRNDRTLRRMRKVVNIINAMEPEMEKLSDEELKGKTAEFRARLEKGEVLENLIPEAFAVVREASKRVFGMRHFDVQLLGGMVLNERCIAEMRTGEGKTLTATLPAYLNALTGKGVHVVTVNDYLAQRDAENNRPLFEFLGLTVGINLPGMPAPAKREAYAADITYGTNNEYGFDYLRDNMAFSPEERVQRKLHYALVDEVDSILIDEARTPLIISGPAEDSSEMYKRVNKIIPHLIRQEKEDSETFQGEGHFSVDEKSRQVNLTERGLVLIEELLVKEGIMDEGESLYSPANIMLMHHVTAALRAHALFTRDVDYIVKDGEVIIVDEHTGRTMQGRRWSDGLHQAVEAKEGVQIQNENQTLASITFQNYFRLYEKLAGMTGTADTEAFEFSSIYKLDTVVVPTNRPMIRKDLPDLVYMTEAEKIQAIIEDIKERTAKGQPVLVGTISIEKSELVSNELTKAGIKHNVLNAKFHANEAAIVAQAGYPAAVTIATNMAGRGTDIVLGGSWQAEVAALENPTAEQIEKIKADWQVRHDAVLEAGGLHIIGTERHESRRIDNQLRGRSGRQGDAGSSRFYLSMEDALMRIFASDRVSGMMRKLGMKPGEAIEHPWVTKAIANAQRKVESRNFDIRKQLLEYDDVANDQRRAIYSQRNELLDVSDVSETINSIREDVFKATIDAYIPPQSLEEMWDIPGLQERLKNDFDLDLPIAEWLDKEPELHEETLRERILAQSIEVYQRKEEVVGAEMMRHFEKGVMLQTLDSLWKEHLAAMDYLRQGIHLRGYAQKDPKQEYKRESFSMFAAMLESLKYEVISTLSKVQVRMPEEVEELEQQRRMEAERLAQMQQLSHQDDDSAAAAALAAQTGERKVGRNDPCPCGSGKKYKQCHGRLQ
Sequence of Sialic acid-binding Ig-like lectin 9 (Homo sapiens) (Q9Y336 whole entry): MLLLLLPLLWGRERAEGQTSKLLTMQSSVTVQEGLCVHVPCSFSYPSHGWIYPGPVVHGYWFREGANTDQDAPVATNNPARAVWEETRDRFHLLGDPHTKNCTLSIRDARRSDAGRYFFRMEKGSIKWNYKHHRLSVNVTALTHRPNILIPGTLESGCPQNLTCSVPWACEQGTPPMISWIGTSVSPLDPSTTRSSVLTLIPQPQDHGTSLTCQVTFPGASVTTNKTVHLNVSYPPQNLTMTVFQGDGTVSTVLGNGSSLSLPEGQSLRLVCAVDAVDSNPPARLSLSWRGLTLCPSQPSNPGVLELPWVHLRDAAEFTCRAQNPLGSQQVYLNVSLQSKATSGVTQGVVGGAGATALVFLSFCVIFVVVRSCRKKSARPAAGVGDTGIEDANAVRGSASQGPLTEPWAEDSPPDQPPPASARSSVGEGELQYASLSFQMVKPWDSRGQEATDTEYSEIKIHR

Compound: CN(CCc1ccccc1)Cc1cc(C(=O)N2CCN(C)C(=O)C2)no1
- Percent Effect [1]: -3.15%
- Percent Effect [2]: 19.2%
- Percent Effect [3]: -1.8%
- Percent Effect [4]: 11%
- Percent Effect (Trypanosoma cruzi): 1.19%
- Percent Effect [5]: -6.79%
- Percent Effect [6]: 19.3%
- Percent Effect (Homo sapiens): 5.79%
- Percent Effect [7]: 7.29%
- Percent Effect [8]: 23.5%
- Percent Effect [9]: -7.74%

Compound: COc1ncccc1CNC(=O)NC1CCOc2ccccc21 (stereo unspecified)
- Percent Effect [1]: -3.57%
- Percent Effect [2]: 5.41%
- Percent Effect [3]: -0.164%
- Percent Effect [4]: 13.2%
- Percent Effect (Trypanosoma cruzi): 5.48%
- Percent Effect [5]: 0.185%
- Percent Effect [6]: -4.85%
- Percent Effect (Homo sapiens): 10.6%
- Percent Effect [7]: 0%
- Percent Effect [8]: 13.4%
- Percent Effect [9]: -3.69%

Compound: COCC(c1cccc(C(F)(F)F)c1)N(C)C(=O)c1ccncc1 (stereo unspecified)
- Percent Effect [1]: -4.42%
- Percent Effect [2]: 21.1%
- Percent Effect [3]: -0.328%
- Percent Effect [4]: -2.24%
- Percent Effect (Trypanosoma cruzi): 8.46%
- Percent Effect [5]: -4.21%
- Percent Effect [6]: 23.2%
- Percent Effect (Homo sapiens): 26.2%
- Percent Effect [7]: 8.33%
- Percent Effect [8]: 21.9%
- Percent Effect [9]: -14.7%

Compound: COc1c(CNCc2cnn(C)c2)c(C(C)C)nn1C
- Percent Effect [1]: -4.88%
- Percent Effect [2]: 23.7%
- Percent Effect [3]: -11.3%
- Percent Effect [4]: -0.847%
- Percent Effect (Trypanosoma cruzi): 3.01%
- Percent Effect [5]: 3.45%
- Percent Effect [6]: 7.18%
- Percent Effect (Homo sapiens): -15.7%
- Percent Effect [7]: 6.37%
- Percent Effect [8]: 21.9%
- Percent Effect [9]: -13.8%

Compound: Cc1cccc(NC(=O)N2CCCn3cnc(CN4CCCC4)c3C2)c1
- Percent Effect [1]: -3.65%
- Percent Effect [2]: 8.11%
- Percent Effect [3]: -3.2%
- Percent Effect [4]: -1.77%
- Percent Effect (Trypanosoma cruzi): 3.91%
- Percent Effect [5]: 0%
- Percent Effect [6]: 12.4%
- Percent Effect (Homo sapiens): -6.55%
- Percent Effect [7]: 16.8%
- Percent Effect [8]: 11%
- Percent Effect [9]: -4.14%

Compound: Cc1cc(C)n(C2CCCN(C(=O)c3cccc4[nH]ncc34)C2)n1 (stereo unspecified)
- Percent Effect [1]: -5.51%
- Percent Effect [2]: -13.5%
- Percent Effect [3]: 6.86%
- Percent Effect [4]: -7.42%
- Percent Effect (Trypanosoma cruzi): -4.49%
- Percent Effect [5]: -1.67%
- Percent Effect [6]: 7.69%
- Percent Effect (Homo sapiens): -0.356%
- Percent Effect [7]: 6.93%
- Percent Effect [8]: 3.66%
- Percent Effect [9]: 2.88%

Compound: CNC(=O)CN1CCC(NC(=O)N(C)Cc2cc(C)on2)CC1
- Percent Effect [1]: -1.81%
- Percent Effect [2]: 13%
- Percent Effect [3]: -1.11%
- Percent Effect [4]: 13.1%
- Percent Effect (Trypanosoma cruzi): 9.7%
- Percent Effect [5]: 0.632%
- Percent Effect [6]: 9.78%
- Percent Effect (Homo sapiens): -1.08%
- Percent Effect [7]: 8.57%
- Percent Effect [8]: 18.8%
- Percent Effect [9]: -7.35%

Compound: CNc1nc2c(s1)C(c1c(Cl)cccc1Cl)CC(=O)N2 (stereo unspecified)
- Percent Effect [1]: 2.52%
- Percent Effect [2]: 5.26%
- Percent Effect [3]: -467%
- Percent Effect [4]: 4.3%
- Percent Effect (Trypanosoma cruzi): 0.682%
- Percent Effect [5]: 0%
- Percent Effect [6]: 17%
- Percent Effect (Homo sapiens): 4.23%
- Percent Effect [7]: -10.6%
- Percent Effect [8]: -10.4%
- Percent Effect [9]: -2.54%

Compound: CCNC(=O)c1nnn(Cc2ccccc2)c1OC
- Percent Effect [1]: -3.93%
- Percent Effect [2]: 1.33%
- Percent Effect [3]: 3.51%
- Percent Effect [4]: 5.7%
- Percent Effect (Trypanosoma cruzi): -0.197%
- Percent Effect [5]: -8.63%
- Percent Effect [6]: 7.95%
- Percent Effect (Homo sapiens): -9.5%
- Percent Effect [7]: 5.29%
- Percent Effect [8]: 7.69%
- Percent Effect [9]: -2.11%

Compound: CSc1ncccc1C(=O)N1C[C@H]2CC[C@@H]1CN(c1cnccn1)C2
- Percent Effect [1]: -6.82%
- Percent Effect [2]: 7.79%
- Percent Effect [3]: 4.77%
- Percent Effect [4]: 7.96%
- Percent Effect (Trypanosoma cruzi): -3.44%
- Percent Effect [5]: -29%
- Percent Effect [6]: 10.5%
- Percent Effect (Homo sapiens): -1.66%
- Percent Effect [7]: 5.38%
- Percent Effect [8]: 8.64%
- Percent Effect [9]: 0.924%

Compound: CCc1nc(CN2CCCN(C(=O)C(C)COC)CC2)cs1 (stereo unspecified)
- Percent Effect [1]: -1.87%
- Percent Effect [2]: 26%
- Percent Effect [3]: -9.16%
- Percent Effect [4]: 1.76%
- Percent Effect (Trypanosoma cruzi): 3%
- Percent Effect [5]: 3.92%
- Percent Effect [6]: 17.2%
- Percent Effect (Homo sapiens): 10.8%
- Percent Effect [7]: 9.71%
- Percent Effect [8]: 21.9%
- Percent Effect [9]: -10.9%
